This is a sample that favours compounds with a hit; in the whole collection about 2.5% have one here.
GRK2 aptamer HTS = compounds blocking aptamer binding on GRK2 – biochemical, human GRK2, bead flow cytometry, HTS, primary screen | FAM-aptamer displacement from GRK2 | inhibition of aptamer binding, % at 10 µM | Beta-adrenergic receptor kinase 1 (Homo sapiens), P25098 | actives 0.59% (n = 330,000);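 active = inhibition of aptamer binding above 40%, roughly 3 SD of noise, on plates passing a quality check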;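 also: median bead fluorescence of bound FAM aptamer so fluorescent compounds give negative values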
Target sequence (P25098 whole entry, looked up): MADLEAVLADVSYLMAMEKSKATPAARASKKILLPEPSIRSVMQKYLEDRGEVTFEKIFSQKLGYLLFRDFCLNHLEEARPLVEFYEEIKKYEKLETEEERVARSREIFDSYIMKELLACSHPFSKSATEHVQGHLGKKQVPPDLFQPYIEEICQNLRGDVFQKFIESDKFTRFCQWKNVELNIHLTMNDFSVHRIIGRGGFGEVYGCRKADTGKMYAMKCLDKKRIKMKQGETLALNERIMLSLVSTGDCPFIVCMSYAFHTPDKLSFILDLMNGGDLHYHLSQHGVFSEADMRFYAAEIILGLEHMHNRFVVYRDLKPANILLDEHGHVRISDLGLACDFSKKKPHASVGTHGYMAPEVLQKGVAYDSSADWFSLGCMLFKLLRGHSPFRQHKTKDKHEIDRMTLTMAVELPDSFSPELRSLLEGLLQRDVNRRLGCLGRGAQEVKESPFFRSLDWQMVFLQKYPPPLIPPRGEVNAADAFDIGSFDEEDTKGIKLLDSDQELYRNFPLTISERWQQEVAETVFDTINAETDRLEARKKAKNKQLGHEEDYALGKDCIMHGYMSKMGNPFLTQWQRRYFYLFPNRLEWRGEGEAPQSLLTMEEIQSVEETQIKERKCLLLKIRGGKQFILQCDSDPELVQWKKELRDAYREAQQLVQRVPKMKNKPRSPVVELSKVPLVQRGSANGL
MEKK2mut PB1 HTS = MEK5 binding signal on mutant MEKK2 PB1, primary screen, biochemical, multiplex bead flow cytometry, Alexa488-MEK5; Alexa488-MEK5 binding to MEKK2 mutant; percent response, % at 10 µM; actives 0.35% (n = 290,000); in the data active = percent response above about 24%, passing the limit was not always enough
MEKK3 PB1 HTS = modulators of MEKK3-MEK5 PB1 binding, primary screen, biochemical, wildtype MEKK3, multiplex bead flow cytometry, Alexa488-MEK5; bead-based flow cytometry, Alexa488-MEK5 binding to MEKK3; actives lie on both sides; 0 = blocked by unlabeled MEK5, 100 = vehicle; actives 1.4% (n = 290,000); binding response (% of control), % at 10 µM; AID 1529, 2009;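 active = binding response more than 3 SD above or below the average of its plate-row segment, actives on both sides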;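 also: Alexa488 bead fluorescence after subtracting the streptavidin-only scavenger bead signal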
MEKK2 WT-MEK5 = modulators of MEK5 binding to wildtype MEKK2, primary screen, biochemical, multiplex bead flow cytometry, Alexa488-MEK5. Mitogen-activated protein kinase kinase kinase 2 (Homo sapiens), Q9Y2U5. Alexa488-MEK5 binding to MEKK2 WT; actives lie on both sides. binding response (% of control), % at 10 µM. actives 1.1% (n = 290,000); in the data active = binding response below about 67% or above about 130%
GRK2 inh confirm = GRK2 aptamer-displacing inhibitors, retest, confirmation, biochemical, cherry pick 1, bead flow cytometry. shares compounds with GRK2 aptamer HTS. actives 4% (n = 2,000). bead-bound GRK2, FAM-aptamer displacement. aptamer displacement, % at 10 µM;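 active = aptamer displacement above 40%, near three times the noise of non-fluorescent compounds, on plates passing quality checks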;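 also: negative values mostly reflect intrinsic compound fluorescence rather than true enhancement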
Aptamer quench SP = counter-screen for GRK2 aptamer inhibitors: fluorescent aptamer quenchers; shares compounds with GRK2 aptamer HTS; Carboxyfluorescein RNA aptamer on beads, flow cytometry quenching; stronger effect = lower value; fluorescence response (% of DMSO), % at 10 µM; 2,000 tested, under 10 active; AID 504580;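 active = compounds that quench the bead-bound fluorescent RNA probe, cutting fluorescence to under half of the solvent control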;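 also: counterscreen run without GRK2 so only probe quenching by compound is measured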
GRK2 CP2 = GRK2 aptamer-displacing inhibitors, hit retest, confirmation, biochemical, cherry pick 2, bead flow cytometry. inhibition of aptamer binding, % at 10 µM. 360 tested, under 10 active. bead-bound GRK2, FAM-aptamer displacement. AID 504782, 2011. shares compounds with GRK2 aptamer HTS;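 active = inhibition of aptamer binding above 40%, about triple the noise seen with nonglowing compounds, on plates passing quality control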;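 also: negative values mostly come from compounds that fluoresce themselves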
FAM quench SP = quenches fluorescent RNA aptamer, GRK2 hit artifact. shares compounds with GRK2 aptamer HTS. carboxyfluorescein RNA aptamer beads, flow cytometry quenching; stronger effect = lower value. fluorescence response vs DMSO, % at 10 µM. 360 tested, under 10 active. AID 588494;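 active = response vs DMSO under 50%, meaning signal dropped by over half, treated as fluorescence quencher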;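 also: labelled aptamer on streptavidin beads without GRK2 as a quench counter-screen; 100% = bead fluorescence of DMSO wells and lower means quenching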
Starred values were filed as active, the others as inactive; . = not tested or not shown.

SMILES	GRK2 aptamer HTS	MEKK2mut PB1 HTS	MEKK3 PB1 HTS	MEKK2 WT-MEK5	GRK2 inh confirm	Aptamer quench SP	others
CN(CCC1CCOCC1)C(=O)CC1C(=O)NCCN1Cc1c(F)cccc1Cl (stereo not given)	4	2	96	96	.	.
CC(C)(C)n1cnc2cc(NCc3ccccc3O)ccc21	27	5	100	106	1	102
O=C(COC(=O)Cc1ccc(Cl)c(Cl)c1)NCc1ccco1	0	.	.	.	-3	101
NC(=O)C1CCN(C(=O)CC2(CC(=O)O)CCCC2)CC1	2	-1	99	100	.	.
Cc1csc(SCC(=O)Nc2nccs2)n1	2	.	.	.	.	.
Cc1cc(C)n2nc(C(=O)N3CCCC(Nc4ccc(F)c(F)c4)C3)cc2n1 (stereo not given)	85*	2	96	99	.	.	GRK2 CP2=9;FAM quench SP=102
O=C(Nc1cc(F)cc(F)c1)c1ccc(NCCc2ccccc2)c([N+](=O)[O-])c1	0	-1	96	100	.	.
Cc1cc(=O)oc2cc(OCC(=O)N/N=C/c3cc([N+](=O)[O-])ccc3O)ccc12	75*	-7	94	91	-2	99
CCc1noc(C)c1C(=O)N1CCN(S(=O)(=O)c2cccs2)CC1	0	.	.	.	.	.
NS(=O)(=O)c1ccc(NS(=O)(=O)c2ccc(NC(=O)c3ccc(-c4ccccc4)cc3)cc2)cc1	41*	.	.	.	-4	108
CC(C)[C@H]1COCCS(=O)(=O)N1Cc1ccccc1-c1ccc(F)cc1	0	.	.	.	.	.
Nc1c(C(=O)CSc2nncn2-c2ccccc2)c(=O)[nH]c(=O)n1C1CC1	61*	.	.	.	-1	95
O=C(c1ccccc1)N1CCCCC(Cl)C1=O (stereo not given)	0	-2	100	96	.	.
O=C(C1CCOCC1)N1CCC(CO)(CCc2ccccc2)CC1	2	8	100	102	.	.
Cc1cnc(C(=O)OCC(=O)N(Cc2ccccc2)C(C)C)cn1	42*	1	115	107	5	97
O=C(NN1C(=O)/C(=C/C=C/c2ccco2)SC1=S)c1ccncc1	79*	-12	96	97	12	101
CC(C)NC(=O)NC(=O)COC(=O)/C=C/c1ccccc1[N+](=O)[O-]	100*	-2	84	90	1	102
CCCCCC(=O)NC(NC(=S)Nc1ccc(S(N)(=O)=O)cc1)C(Cl)(Cl)Cl (stereo not given)	0	5	104	102	.	.
O=C(Nc1ccccn1)Nc1ccccc1[N+](=O)[O-]	13	1	102	105	0	103
CCCCN(C(=O)c1cccc(-n2cccc2)c1)c1c(N)n(Cc2ccccc2)c(=O)[nH]c1=O	46*	.	.	.	10	97
CCN1CCN(c2cc(C)c3cc(NC(=O)CCC(=O)Nc4ccc(OC)c(OC)c4)ccc3n2)CC1	0	7	104	110	.	.
O=C(CCC(=O)Nc1ccc(F)cc1)N/N=C/c1cccnc1	0	6	101	102	.	.
CN(Cc1cnccn1)Cc1cn(Cc2ccccc2)nc1-c1ccc2c(c1)OCO2	4	-6	97	91	.	.
O=C(Nc1ccccc1N1CCOCC1)c1cc(=O)[nH]c2ccccc12	82*	.	.	.	6	99
CCC1(C)Cc2c(C#N)c(N)n(-c3ccccc3)c(=S)c2CO1 (stereo not given)	3	-1	103	98	.	.
SMILES	GRK2 aptamer HTS	MEKK2mut PB1 HTS	MEKK3 PB1 HTS	MEKK2 WT-MEK5	GRK2 inh confirm	Aptamer quench SP	others
O=C(/C=C/c1cccc([N+](=O)[O-])c1)OCC1CCCO1 (stereo not given)	0	2	103	106	.	.
COc1cccc(CN2CCN(Cc3cccc(Br)c3)CC2)c1OC	55*	3	85	90	1	98
Cc1ccc2oc(C(=O)N(C)Cc3ccon3)c(C)c2c1	92*	6	102	101	-1	104
CCc1nnc(NC(=O)CCS(=O)(=O)c2ccccc2)s1	0	0	104	102	-1	100
O=C(Oc1cccc2c(O)cccc12)c1ccccc1	42*	-12	90	88	4	102
Cc1cc(C)nc(SCC(=O)N2CCOCC2)n1	1	-5	97	96	.	.
Cc1c(Cl)cccc1NS(=O)(=O)c1cn(C)c(=O)n(C)c1=O	59*	-3	97	96	-2	102
O=C(Nc1ccccc1)c1sc(N2CCOCC2)nc1-c1ccccc1	0	-5	93	105	.	.
O=C(N=Nc1c(O)[nH]c2ccccc12)c1cccs1	0	-1	95	102	.	.
Clc1ccc(Nc2ncn[nH]2)c(Cl)c1	0	2	102	102	.	.
COc1ccc(CC(=O)N(Cc2ccccc2)c2cccc(C)c2)cc1OC	100*	7	103	105	.	.	GRK2 CP2=5;FAM quench SP=99
O=C(O)CCCCCNC(=O)C(=O)C1C(=O)Nc2ccccc21 (stereo not given)	0	2	101	100	.	.
COc1ccc(C2Nc3ccccc3C(=O)N2O)cc1CN1CCOCC1 (stereo not given)	4	0	110	99	.	.
COc1ccccc1Oc1cc(-n2nc(C)cc2C)ncn1	82*	-1	96	93	.	.	GRK2 CP2=8;FAM quench SP=100
COc1ccc(N(CC(=O)Nc2cccnc2)S(=O)(=O)c2ccccc2)cc1OC	2	5	101	102	.	.
COc1ccc2cnnc(SCC(=O)Nc3ccc(C(C)=O)cc3)c2c1OC	0	-2	99	97	.	.
Cc1[nH]c2ccccc2c1-c1nc2ccccc2[nH]c1=O	0	-1	98	101	.	.
Cc1ccccc1NS(=O)(=O)c1cc(C(=O)Nc2cccc(N(C)S(C)(=O)=O)c2)ccc1C	16	5	104	102	-1	101
